Consider 101 molecules from ChEMBL document CHEMBL4513216, “Probing the Open Global Health Chemical Diversity Library for Multistage-Active Starting Points for Next-Generation Antimalarials” (ACS Infect Dis, 2020).

Hit rate of the full screen: of about 69,000 compounds, about 8,600 (12%) showed an effect of 50% or more. For the sample, strong results were picked, then their nearest neighbours and some compounds at random.

This assay has as its system Plasmodium berghei. The assay is described as follows: Screen against P. berghei liver stage (PbLuc), transformed with Luciferase, at 10uM. It counts as functional, HepG2. The note with it: tested at 10 uM.
Take `Cc1ccc(CN2CCOCC2c2[nH]ncc2C)cn1` (stereo unspecified): the INHIBITION is given as 13.635%. The result for `Cc1cccc(C(=O)N2CCC3(CCN(c4cnn(C)c4)C3=O)C2)n1` (stereo unspecified) reads 24.9%. The result for `COCCN1CCCC(c2ncc(C(=O)N(C)C)c(C)n2)C1` (stereo unspecified) reads 9.98%; that for `CCOc1cc(=O)n2c(c1C(=O)OCc1cccc(C)c1)CCCC2`, 43.8%. The result for `CCN(CC)CCNC(=O)c1cc(OC)c2ccoc2c1` reads 31.1%.

For `COc1ccc([C@@H]2NC(=O)N[C@H]3OCCC[C@H]32)cc1`, the INHIBITION is reported as 42.1%. For `COCCn1ccc2cc(NC(C)=O)ccc21` the value was 18.2%.

Turning to `COc1ccccc1-c1cc(C(=O)N(C)C)c2cnn(C)c2n1`, the INHIBITION is recorded as -8.9%. For the molecule `CCOCc1nc2c(c(NC(CC)c3cccnc3)n1)CCNCC2` (stereo unspecified), the INHIBITION is on record as 53.5%.

`COCC(=O)N1CCc2ccccc2C12CCNCC2`: the INHIBITION was 40.5%. For `CC(C)CN1CC2(CCN(C(=O)c3nc4ncccn4n3)CC2)CC1=O` the value was 56%.

With `CNC(=O)Cc1ccccc1NC(=O)N[C@H]1c2ccccc2C[C@H]1O`, the INHIBITION was found to be 54.5%.

Regarding `CO[C@H]1CN(Cc2ccccc2F)[C@@H]2CCCO[C@H]12`, the INHIBITION was determined as 68.8%. The result for `O=C(NCc1cccnc1)[C@@H]1C[C@H]2[C@H](CCN2c2ncccn2)O1` reads 73%; that for `CCC[C@H]1CN(Cc2cncn2C)C[C@@H]1NC(=O)C1(COC)CCC1`, 28%; that for `CN(Cc1ccc(F)cc1)CC1(O)CCN(C(=O)c2ccncc2)C1` (stereo unspecified), 27.8%. For `Cc1c(C(=O)N2CCOCC2)n(C)c2ccc(Cl)cc12` the value was -1.3%; for `Cc1cc(NCc2noc(C(C)C)n2)nc(-c2ccccc2)n1`, 14.4%. For `Cc1c(S(=O)(=O)N(CCc2ccccc2)Cc2ccn(C)n2)cnn1C` the value was 41.9%; for `Cc1nccn1CCN(C)C(=O)C1CCCN(C2CCOCC2)C1` (stereo unspecified), 34.1%; for `CCCn1nccc1NC(=O)CN1CCC[C@H]1CO`, -72.2%.

With `CN(C)C(=O)N1C[C@H]2CC[C@@H](C1)N(S(=O)(=O)c1cccnc1)C2`, the INHIBITION is -62.1%.

As for `Nc1cc(C(=O)NCC2CCN(CCc3ccccc3)C2)ccn1` (stereo unspecified), the INHIBITION was 37.2%. `CN1CC(=O)N(c2ccccc2)CC12CCN(S(C)(=O)=O)C2` (stereo unspecified): the INHIBITION came to 42.7%. For `CN(Cc1nc(C2CC2)no1)C(=O)c1cccc(CC2CCNCC2)c1` the value was 59.7%. The result for `CC1(C)[C@@H]2CC=C(CN3CCCn4nc(C(=O)NCCO)cc4C3)[C@H]1C2` reads 68.4%; that for `O=C(c1ccsc1)N1CCN2C[C@H](OCc3cccnc3)C[C@H]2C1`, 21.6%.

Consider `Cc1nccn1CCCNC(=O)C1CCCCN1Cc1ccncc1` (stereo unspecified), for which the INHIBITION is -2.07%. The result for `CC(=O)N1CCN(Cc2ccc(C)o2)CC2(CC(=O)N(C)C2)C1` (stereo unspecified) reads 3.81%; that for `CC(C)c1cc(N2CCC(CCC(=O)NC3CC3)CC2)n2nccc2n1`, 33.5%; that for `CC(Cn1cccn1)NC(=O)NCc1ccc(C(N)=O)cc1` (stereo unspecified), -98.8%. The result for `c1cncc(CN2CCc3c(nnn3CC3CC3)C2COCC2CC2)c1` (stereo unspecified) reads 27.4%; that for `O=C(CSc1ccncc1)N1C[C@@H]2CC[C@H]1CN(Cc1cccnc1)C2`, 9.54%; that for `CC(NC(=O)NCCCN1CCCC1)c1nncn1C` (stereo unspecified), 0.914%. The result for `Cc1cc(N(C)C)nc(N2CCN(C(C)c3nc(C)no3)CC2)n1` (stereo unspecified) reads -71.2%; that for `Cc1cccc(N2CCC3(CCCN(C(=O)c4cccnc4)C3)C2)n1` (stereo unspecified), -19.1%.

Regarding `COc1cc(CNCCn2cccn2)c2c(c1)CC(C)O2` (stereo unspecified), the INHIBITION is recorded as 75.2%. The result for `COc1ccc(-c2c[nH]c(C3CC(=O)N(CC(C)C)C3)n2)cc1` (stereo unspecified) reads -15%; that for `CNC(=O)CN1CCCC12CCN(C(=O)c1ccsc1)CC2`, -0.937%; that for `CC(C)Nc1nc2c(s1)C(=O)CN(C(=O)NCc1ccccc1)C2`, 73.8%. For `CCCC1(C(=O)O)CCCN(C(=O)c2cc(Cl)ccc2F)C1` (stereo unspecified) the value was 36.5%; for `COc1nc2c(cc1C(=O)NC(C)Cc1cc(C)n[nH]1)CCC2` (stereo unspecified), -37.9%; for `Cc1noc(C)c1CN(C)CCc1nc(-c2cccc(Cl)c2)no1`, 88.1%.

On to `O=C(NCCNC1CCCCC1)c1cccs1`, for which the INHIBITION is given as -2.11%. In the case of `CC(O)(CNc1ccc(Cl)c(C#N)n1)c1ccccc1` (stereo unspecified), the INHIBITION came to -25%. The result for `Nc1nnc(CCCNC(=O)c2ccc(C3CCCNC3)cc2)s1` (stereo unspecified) reads 20.6%; that for `COCc1ccc(C(=O)N2CCC(c3cc4ncc(C)nc4[nH]3)C2)cc1` (stereo unspecified), 20.8%; that for `CC(C)NC(=O)N1CCN(Cc2ccccn2)CC2(CC(=O)N(C)C2)C1` (stereo unspecified), 42.4%. The result for `C=C(Br)CN(C)C1CCN(CCc2ccccn2)CC1` reads -9.37%; that for `Cc1nc(CN2CCOC(Cn3cccn3)C2)nc2ccccc12` (stereo unspecified), -31.8%; that for `c1cc(-c2ccc3c(c2)C2(CCNCC2)CC3)ccn1`, 82.2%. As for `Cc1nnc(SC2CCN(c3sccc3C#N)C2=O)[nH]1` (stereo unspecified), the INHIBITION is 40.7%. The result for `COc1c(C2CCCN2Cc2nc(C3CC3)no2)c(C)nn1C` (stereo unspecified) reads 52.3%; that for `Cc1nc(CN2Cc3nccn3CC(COCC3CC3)C2)cs1` (stereo unspecified), 41.2%; that for `CCc1noc(C(C)N2CCN(CCOCC(F)(F)F)CC2)n1` (stereo unspecified), -5.545%. The result for `Cc1nc(Cn2c3c(ccc2=O)CCN(CC2CCC2)CC3)cs1` reads -18.5%; that for `COc1nc2c(cc1C(=O)NCc1nc(CSC)no1)CCC2`, 43.1%; that for `Cn1cc(CCC(=O)N2C[C@@H]3CC[C@H]2CN(Cc2cccnc2)C3)cn1`, 40.2%.

As for `O=C(CCc1ccc(Cl)s1)N1CCC(N2CCNC2=O)CC1`, the INHIBITION is on record as 60.9%. The result for `CCOCCn1c(=O)[nH]c2cc(C(=O)N(C)Cc3ccno3)ccc21` reads 8.35%; that for `Fc1ccc(CN2CCCC(Cn3cncn3)C2)c2ncccc12` (stereo unspecified), -44.8%; that for `Cc1noc(OCC(=O)N2CCCCC2C)n1` (stereo unspecified), -26.4%.

Consider `OCCCc1nncn1-c1cccc(C(F)(F)F)c1`, for which the INHIBITION is 33.4%. In the case of `CCc1c(C(=O)N2CC(C)OC(C)(C)C2)cnn1-c1ccccn1` (stereo unspecified), the INHIBITION was found to be 2.97%.

As to `CCN(CC)S(=O)(=O)N1CCC(c2c(C(N)=O)sc3ccccc23)C1` (stereo unspecified), the INHIBITION is on record as 27.6%. For `NC(=O)C1CCN(C(=O)CCSCc2ccccc2)CC1` the value was 17.2875%. The result for `CCN(C)S(=O)(=O)NCC1CCN(Cc2ccccc2C)CC1` reads 24%. With `Cc1ncnc2c1CCN(C(=O)c1ccncc1F)CC2`, the INHIBITION came out at 68.4%. For `Cn1ncc2c(NCC3CCS(=O)(=O)C3)nc(-c3ccncc3)nc21` (stereo unspecified), the INHIBITION came out at 15.1%. The result for `CS(=O)(=O)NCC1CCCN(C(=O)Nc2ccccc2Cl)C1` (stereo unspecified) reads 9.48%; that for `COCCN1CCO[C@@H]2CN(Cc3ccccc3OC)C[C@@H]2C1`, 2.4%; that for `Cc1ncsc1CN1CC[C@H](O)[C@@H](n2cnc3c(N)ncnc32)CC1`, 50.1%.

As to `Cc1cccc(NC(=O)[C@@H]2CCCN2Cc2ccccc2C#N)n1`, the INHIBITION is 0.342%. For `O=C(Cc1cccc(O)c1)NCCCNC(=O)c1cccc(F)c1`, the INHIBITION is listed as 8.64%.

`COc1ccc(CNC(=O)N(C)CC(C)(C)O)cc1OC`: the INHIBITION is recorded as 46.6%. In the case of `NC(=O)C1CCN(C(=O)NCc2cccnc2OCC(F)(F)F)C1` (stereo unspecified), the INHIBITION was 56.4%. As for `CN1CCC(CCc2ccnc(NC(=O)c3ccccn3)c2)CC1`, the INHIBITION is 67.45%. For `Cc1cccc(CN2C(=O)CCC23CCN(c2ccccn2)CC3)n1` the value was -11%. For the molecule `COc1cccc([C@H]2CN(C(=O)c3nnc4n3CCCC4)C[C@@H]2N)c1`, the INHIBITION came out at 58.1%. For `CC(=O)c1ccc(CN2CCCC23CCN(c2ccccn2)CC3)cc1` the value was 49.9%; for `CC(=O)N1CCO[C@@H]2CN(S(=O)(=O)c3cccs3)CC[C@@H]2C1`, 21.6%; for `CCOc1c(C(N)=O)cn(C)c1-c1nc2cc(NC(C)=O)ccc2n1C`, 44.3%. On to `Cc1cc(C(=O)N(C)Cc2cccs2)nc(N2CCOCC2)n1`, for which the INHIBITION is reported as 19.3%. For `CCC(=O)NCc1cc(Br)c(OC)c(OC)c1` the value was -4.74%; for `c1cnc(NC2COC3(CCN(Cc4nccs4)CC3)C2)cn1` (stereo unspecified), 42.7%; for `CN(C)C[C@H]1OC[C@@H]2CN(C(=O)NCc3cccc(F)c3)CC[C@@H]21`, 24.9%. For `c1cnc(NCC2Cn3nnc(-c4ccsc4)c3CO2)nc1` (stereo unspecified), the INHIBITION was 45.1%.

As to `O=C(c1ccnnc1)N1C[C@H](OCC2CC2)[C@H]2COC[C@H]21`, the INHIBITION was found to be -2.25%. The result for `Cc1ccc(C(=O)N2CCN(CC(C)O)CC2)cc1S(C)(=O)=O` (stereo unspecified) reads -19.6%; that for `O=C(CC1[C@H]2CN(Cc3ccsc3)C[C@@H]12)N1CCCC1` (stereo partly specified), 7.5%; that for `CN(C)CCN(C)C(=O)c1ccccc1-n1cc(CN(C)C)cn1`, 1.5%.

For `COCCN1CCC2(CC1)CC(c1cccnc1)C(=O)N2C` (stereo unspecified), the INHIBITION was found to be 26.5%. For `Cc1cc(C)n(CC2CCCCN2C(=O)c2ccc3c(c2)COC3)n1` (stereo unspecified) the value was 56.4%. The result for `Cc1cccc(CS(=O)(=O)CC(O)Cn2cccn2)c1` (stereo unspecified) reads 15.5%; that for `COc1c(C2CCCN2C(=O)c2nccnc2N)c(C)nn1C` (stereo unspecified), 14.1%; that for `CNC(=O)C1(c2cnccn2)CCCN1C(=O)c1ncccc1C` (stereo unspecified), 19.6%. With `O=C(c1cccnc1)N1Cc2ccccc2OCC1Cn1ccnc1` (stereo unspecified), the INHIBITION is on record as 24.8%.

With `O=C1[C@H]2CN(Cc3cccs3)C[C@H]2CN1CCN1CCCC1`, the INHIBITION amounted to 9.97%. `CN(C)c1cccc(C(=O)N2CCC(c3n[nH]c(C4CC4)n3)CC2)c1`: the INHIBITION is listed as 13.3%. For `COc1c(C2CCCN2C(=O)c2cnc(C)cn2)c(C)nn1C` (stereo unspecified) the value was -14.7%; for `CC(=O)N1CC(c2ccnc(Nc3nccs3)n2)C1`, 12.6%.
